ChEMBL document CHEMBL3988442, “University of Dundee, Small-Polar-MMV Screening Library” (2021)

biological target: T1, Proteasome subunit beta (Trypanosoma cruzi) (UniProt O96673); assay: Trypanosoma cruzi proteasome chymotrypsin-like activity (TcProtChymo) assay.; format: functional; set-up: scale not given: in the data most compounds retested in dose-response had high values; conditions: 9.37 µM
T1 sequence (whole entry): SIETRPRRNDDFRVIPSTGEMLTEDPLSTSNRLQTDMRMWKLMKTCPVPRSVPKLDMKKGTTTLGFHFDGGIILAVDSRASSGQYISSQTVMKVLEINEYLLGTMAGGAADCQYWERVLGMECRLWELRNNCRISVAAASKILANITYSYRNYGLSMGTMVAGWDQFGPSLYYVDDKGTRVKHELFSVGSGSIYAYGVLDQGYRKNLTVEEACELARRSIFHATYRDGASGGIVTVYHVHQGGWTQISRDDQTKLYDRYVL

How did the Percent Effect turn out when `CC(=O)N1CCCN(C(=O)NCCc2cc(Cl)cc(Cl)c2)CC1` was run?
Its Percent Effect is 1.54%.

How did the Percent Effect turn out when `CC(NC(=O)NCCCN(C)S(C)(=O)=O)c1ccncc1` (stereo not drawn) was run?
The Percent Effect was 10.8%.

Which Percent Effect does the source give for `COc1cc(C(=O)N2CCC(c3n[nH]c(C4CC4)n3)CC2)ccc1C` here?
The Percent Effect was -0.686%.

`Cc1cc2n(n1)CC(CNCc1cnn(-c3ccccc3)c1)CN2` (stereo not drawn) was tested. Which Percent Effect did it give?
Its Percent Effect is 13.9%.

For `Cc1nc(O)cc(C2CCN(Cc3cccc(F)c3F)C2)n1` (stereo not drawn), which Percent Effect is on record?
Its Percent Effect is 9.83%.

How did the Percent Effect turn out when `CCn1ccnc1CN1CCN(Cc2ccc(C#N)cc2)CC1` was run?
The Percent Effect was 15.9%.

For `O=C(CC1CCCC1)N1CCCC1c1nc(O)cc(-c2ccccn2)n1` (stereo not drawn), which Percent Effect is on record?
The Percent Effect was 13.9%.

For `CC(C)NC(=O)c1ccc2c(c1)nc1n2CCN(C(C)C)C1`, which Percent Effect is on record?
Its Percent Effect is 19.2%.

How did the Percent Effect turn out when `CN(C)C(=O)CC1CC2(CCNCC2)c2cc(F)ccc21` (stereo not drawn) was run?
Its Percent Effect is 21%.

With `COc1cccc(COCC(=O)N2CCCC(c3cc(C)[nH]n3)C2)c1` (stereo not drawn) as the compound, how does the Percent Effect read?
Its Percent Effect is 2.7%.

With `Cc1ccccc1C(=O)N1CCOC2(CNCCOC2)C1` (stereo not drawn) as the compound, how does the Percent Effect read?
The Percent Effect was 17.8%.

For `CC(C)n1ccnc1CN1CCCN(C(=O)COC2CCCC2)CC1`, which Percent Effect is on record?
The Percent Effect was 4.29%.

How did the Percent Effect turn out when `OC[C@H]1CC[C@]2(CC1)CN(Cc1ccccc1F)Cc1ccccc1O2` was run?
Its Percent Effect is 12.6%.

`Cc1nc(CN2C[C@@H]3CN(C(=O)c4cnccn4)C[C@@H]3C2)cs1` was tested. Which Percent Effect did it give?
Its Percent Effect is 7.45%.

Which Percent Effect does the source give for `c1ccc(-c2noc(CNC3CCc4ncnn4C3)n2)nc1` (stereo not drawn) here?
The Percent Effect was -5.57%.

Which Percent Effect does the source give for `CCN1CC(C(=O)NC(C)(C)CNC(=O)OC(C)(C)C)CC1=O` (stereo not drawn) here?
The Percent Effect was 7.47%.

Which Percent Effect does the source give for `CC(Cn1cccn1)NC(=O)Nc1ccc(F)cc1` (stereo not drawn) here?
Its Percent Effect is 22.1%.

Which Percent Effect does the source give for `Cc1nc2cc(O)nn2c(C)c1CCC(=O)N(C)Cc1cscn1` here?
The Percent Effect was 6.42%.

Which Percent Effect does the source give for `CCc1ncc(CNC2CC(=O)N(CCc3cccc(Cl)c3)C2)cn1` (stereo not drawn) here?
Its Percent Effect is 6.76%.

How did the Percent Effect turn out when `CC(C)n1c(C2CCCN(CCS(C)(=O)=O)C2)nc2ccccc21` (stereo not drawn) was run?
Its Percent Effect is 7.69%.

With `O=C(Cc1ccc2c(c1)OCCO2)N1CCCC(n2cccn2)C1` (stereo not drawn) as the compound, how does the Percent Effect read?
The Percent Effect was 3.15%.

With `Cc1nc(C)n(C2CCCN(C(=O)c3sccc3C3CC3)C2)n1` (stereo not drawn) as the compound, how does the Percent Effect read?
Its Percent Effect is 0.409%.

With `Cc1ccc2c(n1)N(CCn1cccn1)CCN(C(=O)CC1CC1)C2` as the compound, how does the Percent Effect read?
The Percent Effect was 10.6%.

For `Cc1nc(CNC(C)c2ccc(OCC(=O)NC3CC3)cc2)cs1` (stereo not drawn), which Percent Effect is on record?
The Percent Effect was 23.8%.

With `CN(CCC#N)C(=O)CCOc1cccc(F)c1` as the compound, how does the Percent Effect read?
The Percent Effect was 10.3%.

`COc1cccc(CNC(=O)CN2CCCCC2Cn2cccn2)c1` (stereo not drawn) was tested. Which Percent Effect did it give?
The Percent Effect was 2.83%.

How did the Percent Effect turn out when `CN1CC(=O)N(c2cnn(C)c2)CC12CCN(Cc1nccn1C)C2` (stereo not drawn) was run?
The Percent Effect was 10.2%.

How did the Percent Effect turn out when `COc1ncccc1NC(=O)N1CCC(CN2CCOCC2)CC1` was run?
The Percent Effect was 7.15%.

With `CC(=O)NC(C)(C)C(=O)Nc1ncc(Cc2ccc(C)c(F)c2)s1` as the compound, how does the Percent Effect read?
The Percent Effect was 13.2%.

How did the Percent Effect turn out when `Cc1cccc(COC[C@]23COC[C@H]2CN(C(=O)c2ccsc2)C3)n1` was run?
Its Percent Effect is 10.9%.

Which Percent Effect does the source give for `COCc1noc(C2(c3ccc(OC)cc3)CCOCC2)n1` here?
The Percent Effect was 14.1%.

Which Percent Effect does the source give for `CC(=O)Nc1cccc(C(=O)Nc2cnc3n2CCCC3)c1` here?
Its Percent Effect is 6.14%.

How did the Percent Effect turn out when `O=C(NCCOc1ccc2c(c1)OCO2)C1CC(=O)N(CC2CC2)C1` (stereo not drawn) was run?
The Percent Effect was 9.56%.

How did the Percent Effect turn out when `CN(C)c1cncc(C2CCN(CCO)CC2)n1` was run?
The Percent Effect was 8.74%.

`COc1ccc(OCC(=O)NS(=O)(=O)c2cc(F)ccc2F)cc1` was tested. Which Percent Effect did it give?
Its Percent Effect is 5.34%.

Which Percent Effect does the source give for `Cc1nn(C)c(N(C)C)c1CNCc1cccnc1-n1cncn1` here?
Its Percent Effect is 12.9%.

Which Percent Effect does the source give for `COc1ccc(CN2C[C@@H]3COC[C@]3(COc3cccnc3)C2)cc1` here?
Its Percent Effect is 4.14%.

With `O=C(NCCN1CCC(c2cccs2)CC1)c1ccccc1C(F)(F)F` as the compound, how does the Percent Effect read?
Its Percent Effect is 17.2%.

Which Percent Effect does the source give for `Cc1nc(CN2CCCC(N(C)Cc3c(C)noc3C)C2)no1` (stereo not drawn) here?
Its Percent Effect is 16.6%.

species on record: Homo sapiens; assay: To identify inhibition of the IFN signalling (Jak-Stat) pathway via expression of an eGFP reporter gene under the control of an IFN-stimulated response element (ISRE) containing MxA promoter.; format: functional; set-up: scale not given: direction of the effect not stated beside the values; conditions: 30 µM

With `CC(=O)N1CCCN(C(=O)NCCc2cc(Cl)cc(Cl)c2)CC1` as the compound, how does the Percent Effect read?
Its Percent Effect is 13.1%.

With `CC(NC(=O)NCCCN(C)S(C)(=O)=O)c1ccncc1` (stereo not drawn) as the compound, how does the Percent Effect read?
The Percent Effect was 1.71%.

Which Percent Effect does the source give for `COc1cc(C(=O)N2CCC(c3n[nH]c(C4CC4)n3)CC2)ccc1C` here?
Its Percent Effect is 8.43%.

How did the Percent Effect turn out when `Cc1cc2n(n1)CC(CNCc1cnn(-c3ccccc3)c1)CN2` (stereo not drawn) was run?
The Percent Effect was 15.7%.

With `Cc1nc(O)cc(C2CCN(Cc3cccc(F)c3F)C2)n1` (stereo not drawn) as the compound, how does the Percent Effect read?
Its Percent Effect is 2.45%.

Which Percent Effect does the source give for `CCn1ccnc1CN1CCN(Cc2ccc(C#N)cc2)CC1` here?
The Percent Effect was 19.8%.

Which Percent Effect does the source give for `O=C(CC1CCCC1)N1CCCC1c1nc(O)cc(-c2ccccn2)n1` (stereo not drawn) here?
Its Percent Effect is 1.89%.

For `CC(C)NC(=O)c1ccc2c(c1)nc1n2CCN(C(C)C)C1`, which Percent Effect is on record?
Its Percent Effect is -1.16%.

How did the Percent Effect turn out when `CN(C)C(=O)CC1CC2(CCNCC2)c2cc(F)ccc21` (stereo not drawn) was run?
The Percent Effect was -0.894%.

For `COc1cccc(COCC(=O)N2CCCC(c3cc(C)[nH]n3)C2)c1` (stereo not drawn), which Percent Effect is on record?
Its Percent Effect is 10.1%.

With `Cc1ccccc1C(=O)N1CCOC2(CNCCOC2)C1` (stereo not drawn) as the compound, how does the Percent Effect read?
The Percent Effect was 11.5%.

`CC(C)n1ccnc1CN1CCCN(C(=O)COC2CCCC2)CC1` was tested. Which Percent Effect did it give?
Its Percent Effect is 2.51%.

Which Percent Effect does the source give for `OC[C@H]1CC[C@]2(CC1)CN(Cc1ccccc1F)Cc1ccccc1O2` here?
The Percent Effect was 41.4%.

With `Cc1nc(CN2C[C@@H]3CN(C(=O)c4cnccn4)C[C@@H]3C2)cs1` as the compound, how does the Percent Effect read?
The Percent Effect was 7.67%.

Which Percent Effect does the source give for `c1ccc(-c2noc(CNC3CCc4ncnn4C3)n2)nc1` (stereo not drawn) here?
Its Percent Effect is 6.37%.

With `CCN1CC(C(=O)NC(C)(C)CNC(=O)OC(C)(C)C)CC1=O` (stereo not drawn) as the compound, how does the Percent Effect read?
Its Percent Effect is -16.6%.

How did the Percent Effect turn out when `CC(Cn1cccn1)NC(=O)Nc1ccc(F)cc1` (stereo not drawn) was run?
The Percent Effect was 9.63%.

`Cc1nc2cc(O)nn2c(C)c1CCC(=O)N(C)Cc1cscn1` was tested. Which Percent Effect did it give?
The Percent Effect was 15.6%.

How did the Percent Effect turn out when `CCc1ncc(CNC2CC(=O)N(CCc3cccc(Cl)c3)C2)cn1` (stereo not drawn) was run?
Its Percent Effect is 0.221%.

With `CC(C)n1c(C2CCCN(CCS(C)(=O)=O)C2)nc2ccccc21` (stereo not drawn) as the compound, how does the Percent Effect read?
Its Percent Effect is -5.65%.

For `O=C(Cc1ccc2c(c1)OCCO2)N1CCCC(n2cccn2)C1` (stereo not drawn), which Percent Effect is on record?
Its Percent Effect is 22.6%.

`Cc1nc(C)n(C2CCCN(C(=O)c3sccc3C3CC3)C2)n1` (stereo not drawn) was tested. Which Percent Effect did it give?
The Percent Effect was 22.4%.

For `Cc1ccc2c(n1)N(CCn1cccn1)CCN(C(=O)CC1CC1)C2`, which Percent Effect is on record?
The Percent Effect was 10.3%.

With `Cc1nc(CNC(C)c2ccc(OCC(=O)NC3CC3)cc2)cs1` (stereo not drawn) as the compound, how does the Percent Effect read?
Its Percent Effect is 3.09%.

With `CN(CCC#N)C(=O)CCOc1cccc(F)c1` as the compound, how does the Percent Effect read?
The Percent Effect was 20.8%.

With `COc1cccc(CNC(=O)CN2CCCCC2Cn2cccn2)c1` (stereo not drawn) as the compound, how does the Percent Effect read?
Its Percent Effect is -17%.

`CN1CC(=O)N(c2cnn(C)c2)CC12CCN(Cc1nccn1C)C2` (stereo not drawn) was tested. Which Percent Effect did it give?
The Percent Effect was 6.84%.

`COc1ncccc1NC(=O)N1CCC(CN2CCOCC2)CC1` was tested. Which Percent Effect did it give?
Its Percent Effect is -13.1%.

How did the Percent Effect turn out when `CC(=O)NC(C)(C)C(=O)Nc1ncc(Cc2ccc(C)c(F)c2)s1` was run?
The Percent Effect was 28.2%.

For `Cc1cccc(COC[C@]23COC[C@H]2CN(C(=O)c2ccsc2)C3)n1`, which Percent Effect is on record?
The Percent Effect was -2.76%.

`COCc1noc(C2(c3ccc(OC)cc3)CCOCC2)n1` was tested. Which Percent Effect did it give?
The Percent Effect was 9.88%.

For `CC(=O)Nc1cccc(C(=O)Nc2cnc3n2CCCC3)c1`, which Percent Effect is on record?
Its Percent Effect is 17.5%.

With `O=C(NCCOc1ccc2c(c1)OCO2)C1CC(=O)N(CC2CC2)C1` (stereo not drawn) as the compound, how does the Percent Effect read?
The Percent Effect was -20.7%.

How did the Percent Effect turn out when `CN(C)c1cncc(C2CCN(CCO)CC2)n1` was run?
Its Percent Effect is 8.75%.

How did the Percent Effect turn out when `COc1ccc(OCC(=O)NS(=O)(=O)c2cc(F)ccc2F)cc1` was run?
The Percent Effect was 22.6%.

`Cc1nn(C)c(N(C)C)c1CNCc1cccnc1-n1cncn1` was tested. Which Percent Effect did it give?
The Percent Effect was -1.83%.

Which Percent Effect does the source give for `COc1ccc(CN2C[C@@H]3COC[C@]3(COc3cccnc3)C2)cc1` here?
The Percent Effect was -15.2%.

`O=C(NCCN1CCC(c2cccs2)CC1)c1ccccc1C(F)(F)F` was tested. Which Percent Effect did it give?
The Percent Effect was 3.57%.

For `Cc1nc(CN2CCCC(N(C)Cc3c(C)noc3C)C2)no1` (stereo not drawn), which Percent Effect is on record?
Its Percent Effect is 6.79%.
